In PubChem BioAssay (EPA / NIEHS) one finds outcome and AC50 data, which are given here for six molecules.

Test [1] in a line: ACEA_ER_80hr: ACEA Biosciences xCELLigence Real-Time Cell Analysis on Estrogen Receptor Agonism for Proliferation (AID 2282667; active means hit-call score of the fitted dose curve at least 0.9, where 1 is the maximum). Conditions: T47D proliferation, impedance (xCELLigence), 80 h. The gist of the method: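 Estrogen-driven proliferation is captured as electrode impedance in T47D cells 80 h after compound addition. Test articles ran at 8 concentrations, 1:4 dilutions from 100 uM final, in two replicate plates.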

The nature of test [2]: APR_HepG2_CellCycleArrest_24hr: Apredica 24-hour HepG2 Assay for Cell Cycle Arrest (AID 2282905).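 Further: cell cycle arrest scored as ratio of 2N to 4N nuclear DNA content.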 Particulars: imaging, actives raise or lower the signal. In a few lines:
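After 24 h exposure at 0.39–200 uM in 0.5% DMSO, fixed cells received Hoechst 33342 staining. Imaging quantified per-nucleus DNA content; gain or loss fitted against DMSO controls.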

Test [3] is described as follows: APR_HepG2_CellLoss_24hr: Apredica 24-hour HepG2 Assay for Cell Loss (AID 2282908). Conditions: high-content imaging. The gist of the method:
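Nuclei stained with Hoechst 33342 after formaldehyde fixation (3.7%) were imaged at 20x to count cells. Exposure lasted 24 hr, at ten concentrations from 0.39 to 200 uM in duplicate, with 0.5% v/v DMSO. Fit bidirectional, relative to DMSO.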

The nature of test [4]: APR_HepG2_MicrotubuleCSK_24hr: Apredica 24-hour HepG2 Assay for Microtubule CSK Stabilty (AID 2282909). Particulars: HepG2 microtubule cytoskeleton imaging, actives raise or lower the signal. The gist of the method: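 Fixed HepG2 cells were stained for alpha-tubulin and imaged after 24 hr exposure to ten concentrations spanning 0.39–200 uM in 0.5% DMSO. Signal change was fitted in both directions relative to DMSO; taxol was the positive control.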

Test [5] in a line: APR_HepG2_MitoticArrest_24hr: Apredica 24-hour HepG2 Assay for Mitotic Arrest (AID 2282910). Conditions: high-content imaging, actives raise or lower the signal. The gist of the method:
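HepG2, 24 hr dosing, 0.39–200 uM, 0.5% DMSO final. Formaldehyde-fixed, Triton-permeabilised, anti-phospho-histone H3 plus Hoechst. ArrayScan imaging at 20x; bidirectional fit vs DMSO baseline.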

A short description of test [6]: APR_HepG2_MitoMembPot_24hr: Apredica 24-hour HepG2 Assay for Mitochondrial Membrane Potential (AID 2282911). Particulars: imaging, actives raise or lower the signal. The gist of the method:
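Mitochondrial dye uptake (MitoTracker Red CMXRos, 250 nM, 30 min pre-fixation) in HepG2 after 24 hr compound exposure, 0.39–200 uM; ArrayScan images at 20x, activity fitted in both directions relative to DMSO.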

Test [7] can be described thus: APR_HepG2_MitoMass_24hr: Apredica 24-hour HepG2 Assay for Mitochondrial Mass (AID 2282912). Particulars: high-content imaging, actives raise or lower the signal. In a few lines: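 Endpoint is MitoTracker Red CMXRos (250 nM, 30 min, pre-fixation) intensity from 20x high-content imaging, nuclei located by Hoechst. Human HepG2 cells received ten concentrations from 0.39 to 200 uM in 0.5% DMSO for 24 hr, duplicate wells. Bidirectional fit relative to DMSO.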

Test [8] can be described thus: APR_HepG2_CellLoss_72hr: Apredica 72-hour HepG2 Assay for Cell Loss (AID 2282915). Particulars: high-content imaging. The gist of the method: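 HepG2 cells exposed 72 h to compound at 0.39–200 uM (10 concentrations, duplicate) in 0.5% DMSO. Fixed with 3.7% formaldehyde and Hoechst 33342-stained. Imaged at 20x; nuclear count gives cell number, fitted bidirectionally versus DMSO.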

The nature of test [9]: APR_HepG2_P-H2AX_72hr: Apredica 72-hour HepG2 Assay for H2AX Phosphorylation (AID 2282916).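 Further: phospho-histone H2A.x immunostain intensity per cell marking DNA damage.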 Conditions: imaging, actives raise or lower the signal. In a few lines:
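Phospho-histone H2A.x immunofluorescence, multiplexed with Hoechst and c-Jun, quantified by high-content imaging. Compounds applied to HepG2 for 72 h across ten concentrations (0.39–200 uM, 0.5% DMSO), in duplicate; DMSO baseline.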

Test [10] is described as follows: APR_HepG2_MitoMembPot_72hr: Apredica 72-hour HepG2 Assay for Mitochondrial Membrane Potential (AID 2282917). Particulars: imaging, actives raise or lower the signal. The gist of the method: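 HepG2 cells dosed 72 hr with compound at 0.39–200 uM in duplicate, 0.5% v/v DMSO final. Mitochondria stained with 250 nM MitoTracker Red CMXRos for 30 min before formaldehyde fixation, imaged by high-content fluorescence; bidirectional fit versus DMSO.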

Test [11] in a line: APR_HepG2_MitoticArrest_72hr: Apredica 72-hour HepG2 Assay for Mitotic Arrest (AID 2282918). Conditions: high-content imaging, actives raise or lower the signal. In a few lines: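 Using high-content imaging of fixed HepG2 cells, phospho-histone H3 signal was measured following a 72 hr incubation with ten-point compound dilutions up to 200 uM. DMSO served as the negative control and baseline for bidirectional curve fitting.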

The nature of test [12]: APR_HepG2_MicrotubuleCSK_72hr: Apredica 72-hour HepG2 Assay for Microtubule CSK Stabilty (AID 2282919). Conditions: HepG2 microtubule cytoskeleton, high-content imaging, actives raise or lower the signal. The gist of the method:
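HepG2, 72 hr cmpd exposure, 0.39–200 uM (10 pts, duplicate), 0.5% DMSO. 3.7% formaldehyde fix, 0.5% Triton perm, anti-alpha-tubulin/Cy5 plus Hoechst. HCS fluorescence intensity; bidirectional fit vs DMSO baseline; taxol as positive control.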

The nature of test [13]: APR_HepG2_P-H2AX_24hr: Apredica 24-hour HepG2 Assay for H2AX Phosphorylation (AID 2282920). Conditions: high-content imaging, actives raise or lower the signal. In a few lines: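 Human HepG2 liver cells, treated 24 hr with test chemicals (0.39–200 uM, final DMSO 0.5% v/v), are fixed and co-stained for phospho-H2A.x and c-Jun with Hoechst. Imaged intensity is fitted in both directions against DMSO controls.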

Test [14] is described as follows: APR_HepG2_StressKinase_72hr: Apredica 72-hour HepG2 Assay for Stress Kinase (AID 2282921). Particulars: HepG2 stress kinase (phospho-c-Jun) imaging, actives raise or lower the signal. The gist of the method:
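Stress kinase signal is phospho-c-Jun immunofluorescence (1:500 primary, Cy3 secondary) in fixed, permeabilized human HepG2 cells imaged at 20x. Exposure lasted 72 hr over ten concentrations from 0.39 to 200 uM, 0.5% DMSO, in duplicate. Bidirectional fit versus DMSO.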

Test [15] is described as follows: APR_HepG2_StressKinase_24hr: Apredica 24-hour HepG2 Assay for Stress Kinase (AID 2282922). Particulars: HepG2 stress kinase (phospho-c-Jun) imaging, actives raise or lower the signal. In a few lines: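 Read-out: phospho-c-Jun immunofluorescence (Cy3 secondary) quantified by high-content imaging at 20x, nuclei defined by Hoechst 33342. Human HepG2 liver cells dosed 24 hr, 0.39–200 uM, DMSO 0.5% v/v; gain or loss of signal fitted relative to DMSO.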

A short description of test [16]: APR_HepG2_MitoMass_72hr: Apredica 72-hour HepG2 Assay for Mitochondrial Mass (AID 2282924).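 Further: MitoTracker Red CMXRos stain intensity per cell imaged as mitochondrial mass.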 Conditions: high-content imaging, actives raise or lower the signal. In a few lines:
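Read-out: MitoTracker Red fluorescence intensity from automated imaging (20x, six fields per well) in human HepG2 liver cells. Dosing ran 72 hr, 0.39–200 uM, 0.5% DMSO; bidirectional curve fitting versus DMSO baseline.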

Test [17] is described as follows: APR_HepG2_NuclearSize_72hr: Apredica 72-hour HepG2 Assay for Nuclear Size (AID 2282925). Particulars: high-content imaging, actives raise or lower the signal. The gist of the method:
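Read-out: nuclear diameter from Hoechst 33342 images (ArrayScan, 20x, six fields/well), via cell-cycle image analysis. HepG2 were dosed 0.39–200 uM for 72 hr in 0.5% DMSO. Bidirectional fit relative to DMSO.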

A short description of test [18]: APR_HepG2_p53Act_24hr: Apredica 24-hour HepG2 Assay for p53 Activation (AID 2282913).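 Further: p53 protein immunofluorescence averaged per cell in HepG2 with Hoechst nuclei.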 Conditions: high-content imaging, actives raise or lower the signal. In a few lines:
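Following 24 hr dosing of HepG2 at 0.39–200 uM, the cells undergo formaldehyde fixation, Triton permeabilization and multiplexed antibody labeling that includes p53 (Cy5). Signal from the imaging is referenced to DMSO solvent controls.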

The nature of test [19]: APR_HepG2_CellCycleArrest_72hr: Apredica 72-hour HepG2 Assay for Cell Cycle Arrest (AID 2282914). Conditions: high-content imaging, actives raise or lower the signal. The gist of the method:
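Using multiplexed high-content imaging, HepG2 nuclei stained with Hoechst 33342 (2 ug/mL) were analysed for DNA content after fixation and permeabilization. Treatment lasted 72 hr across 0.39–200 uM in duplicate with final DMSO 0.5% v/v; DMSO served as negative control.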

A short description of test [20]: APR_HepG2_NuclearSize_24hr: Apredica 24-hour HepG2 Assay for Nuclear Size (AID 2282907). Particulars: high-content imaging, actives raise or lower the signal. The gist of the method: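 Nuclear size from Hoechst 33342-stained, formaldehyde-fixed HepG2 nuclei imaged by high-content microscopy, after 24 h dosing at ten concentrations from 0.39 to 200 uM in 0.5% DMSO; gain or loss relative to DMSO baseline.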

Each structure is given as a SMILES string. Results filed as inconclusive are left out. Activity calls are given as the source filed them. How the source made its calls, unless noted: active means hit-call score of the fitted dose curve at least 0.9, where 1 is the maximum; inactive means score below 0.9.

With `CCCC(CCC)C(=O)O`, the molecule was called inactive in [1], in test [2], in test [3], in test [4], in [5] and in [6]. For the same molecule, the molecule was called inactive in [7], in [8], in test [9], in [10], in test [11] and in test [12]. Besides, the outcome in [13], in [14], in test [15], in test [16] and in test [17] was inactive.

On to `COCc1nnc(-c2ccc[n+]([O-])c2)n1-c1c(Cl)c(Cl)cc2[nH]c(=O)c(=O)[nH]c12`, for which the result in test [1], in test [2], in test [3], in test [4], in test [5] and in test [6] was inactive. Besides, the outcome in [7], in test [8], in test [9], in [10], in [11] and in [12] was inactive. For the same molecule, the molecule was classed as inactive in test [13], in test [14], in test [15], in [16] and in test [17].

For `OC(Cn1cncn1)(Cn1cncn1)c1ccc(F)cc1F`, the molecule was called inactive in test [1], in test [2], in test [3], in test [4], in [5] and in test [6]. Also, the result in test [7], in [18], in test [8], in test [9], in test [10] and in [11] was inactive. The result in [12], in test [13], in test [14], in [15], in [16] and in [17] was inactive.

Take `O=C(O)c1ccc2c(c1)nc(C(=O)NC1CCN(C3CC3)CC1)n2Cc1cc(-c2ccc(Cl)s2)on1`: the outcome in test [1], in test [2], in test [3], in test [4], in [5] and in [6] was inactive. Besides, the result in [7], in test [18], in [19], in test [8], in test [9] and in [10] was inactive. The outcome in test [11], in [12], in test [13], in test [14], in test [15] and in [16] was inactive. Moreover, the result in test [17] was inactive.

With `O=C(O)[C@H](O)[C@@H](O)C(=O)O`, the outcome in test [1], in test [2], in test [3], in test [4], in test [5] and in test [6] was inactive. Further, the result in [7], in [8], in test [9], in test [10], in test [11] and in test [12] was inactive. Further, the result in test [13], in test [14], in test [15], in test [16] and in test [17] was inactive.

One may read the AC50 as the midpoint of the concentration-response curve, whichever way the signal moves. Consider `NC(=O)N1c2ccccc2C=Cc2ccccc21`, for which the AC50 in test [1] was 69.5 µM (active). For the same molecule, the call in test [2], in test [20], in [3], in test [4], in [5] and in [6] was inactive. Besides, the molecule was called inactive in test [19], in test [8], in [9], in test [10], in test [11] and in test [12]. Moreover, the result in test [13], in test [14], in test [15], in test [16] and in test [17] was inactive.
